About 83,000 compounds went through this panel and 20% of them were active in at least one assay; those are over-represented in the sample as a whole.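 Interpretation: 100, growth as untreated; towards 0, rising growth inhibition; 0, no net growth; 0 to -100, cell death. Compounds scoring below 10 were considered active.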
Legend:
Assay in all cases: NCI-60 one-dose screen, 48 h (100 = growth as untreated, 0 = no growth, -100 = all killed)
Settings in all cases: 10 µM
[1] = system: NCI-H23 lung
[2] = system: NCI-H226 lung
[3] = system: NCI-H322M lung
[4] = system: HOP-62 NSCLC
[5] = system: NCI-H460 lung
[6] = system: HOP-92 NSCLC
[7] = system: A549/ATCC NSCLC
[8] = system: 786-0 renal
[9] = system: COLO 205 colon

Measured: growth

CCOC(=O)C(CCC(C)C)C(=O)OCC
inactive: [1] 103% | [2] 98.2% | [3] 112% | [4] 105% | [5] 106% | [6] 93.6% | [7] 102% | [8] 113% | [9] 110%

O=C1Cc2ccccc2C(=O)O1
inactive: [1] 107% | [2] 108% | [3] 110% | [4] 108% | [5] 108% | [6] 92% | [7] 110% | [9] 123%

CC1CC(O)CC(C)(C)C1 (stereo not drawn)
inactive: [1] 98.4% | [2] 106% | [3] 98.2% | [4] 97.9% | [5] 106% | [6] 96.5% | [7] 97.3% | [8] 107% | [9] 102%

CC(=O)C1CCCCC1
inactive: [1] 103% | [2] 89.9% | [3] 105% | [4] 96% | [5] 102% | [6] 77.5% | [7] 97.2% | [8] 98.8% | [9] 101%

CCCOC(=O)C(O)c1ccccc1 (stereo not drawn)
inactive: [1] 106% | [2] 105% | [3] 132% | [4] 99.8% | [5] 107% | [6] 95% | [7] 126% | [9] 115%

O=S(=O)(O)c1ccc(O)c2ccccc12
inactive: [1] 93.4% | [2] 102% | [3] 110% | [4] 107% | [5] 115% | [6] 98.8% | [7] 118% | [8] 101% | [9] 121%

COC(=O)C(O)c1ccccc1 (stereo not drawn)
inactive: [1] 106% | [2] 107% | [3] 125% | [4] 105% | [5] 105% | [6] 95.6% | [7] 115% | [9] 111%

CC(=O)OC(OC(C)=O)C1CCCO1 (stereo not drawn)
inactive: [1] 97.4% | [2] 103% | [3] 114% | [4] 99.2% | [5] 109% | [6] 94.1% | [7] 101% | [9] 105%

CCS(=O)(=O)c1cc(=O)[nH]c(=O)[nH]1
inactive: [1] 99.9% | [2] 107% | [3] 87.4% | [4] 106% | [5] 106% | [6] 162% | [7] 102% | [8] 100% | [9] 113%

CCCCC1(CC)COC(CCC)OC1 (stereo not drawn)
inactive: [1] 111% | [2] 98% | [3] 117% | [4] 95.9% | [5] 115% | [6] 79.7% | [7] 103% | [9] 114%

CC(O)COc1ccc(-c2ccccc2)cc1 (stereo not drawn)
inactive: [1] 108% | [2] 104% | [3] 112% | [4] 102% | [5] 99.2% | [6] 92.7% | [7] 107% | [9] 110%

CCCC(=O)c1cc(C)ccc1OC
inactive: [1] 108% | [2] 99.7% | [3] 126% | [4] 101% | [5] 106% | [6] 81.5% | [7] 111% | [9] 112%

CC(C)OC(C(=O)O)c1ccccc1 (stereo not drawn)
inactive: [1] 101% | [2] 108% | [3] 117% | [4] 91.1% | [5] 109% | [6] 81.3% | [7] 105% | [9] 111%

O=C1OC(c2ccc(F)cc2)CC1CN1CCOCC1 (stereo not drawn)
inactive: [1] 98.8% | [2] 107% | [3] 102% | [4] 101% | [5] 108% | [6] 94.5% | [7] 100% | [8] 105% | [9] 93.1%

CCOC(=O)C1=C(Nc2ccc(Br)cc2)C(=O)N(CC)C1
inactive: [1] 98.8% | [2] 86.3% | [3] 95.6% | [4] 85.9% | [5] 107% | [6] 48.3% | [7] 98.8% | [8] 91.4% | [9] 108%

Cc1cc(C)c(CC(=O)O)c(C)c1
inactive: [1] 100% | [2] 99.8% | [3] 100% | [4] 107% | [5] 105% | [6] 90.5% | [7] 104% | [9] 108%

O=C(NCCNC(=O)c1ccc(Cl)cc1Cl)c1ccc(Cl)cc1Cl
inactive: [1] 114% | [2] 101% | [3] 113% | [4] 87.6% | [5] 105% | [6] 71.8% | [7] 104% | [8] 107% | [9] 129%

O=C(O)c1ccc(S(=O)(=O)O)cc1
inactive: [1] 101% | [2] 99.6% | [3] 98.8% | [4] 99.3% | [5] 109% | [6] 76.3% | [7] 91.5% | [8] 89.7% | [9] 129%

Source: PubChem BioAssay (NCI)
